Measurements: PubChem BioAssay
Active and inactive are the calls of the source. Cut-off read from the data, not from the text of the source: active = inhibition above about 31%; inactive = the rest.

Test: reversal of MRP1-mediated doxorubicin resistance, pilot screen, H69AR cells, doxorubicin co-treatment (AID 601)
Conditions: H69AR cells, CellTiter-Glo, 72 h; compound alone cytotoxicity; at 10 µM
Work on `CCOC(=O)c1cc(NC(=O)SCC(=O)O)c(C)nc1C` yielded a viability of 88.1%. `Clc1c(CSc2nc3ccccc3o2)nc2sccn12` gave a viability of 92.9%. Compound `O=C(CCn1[nH]c(=O)c2ccccc2c1=O)NCCO` has a viability of 89.3%. In the case of `CC12CCC(C(=O)N3CCN(C(=O)C45CCC(C)(C(=O)O4)C5(C)C)CC3)(OC1=O)C2(C)C`, the viability is reported as 105%. `COc1cccc(C2C(C(=O)c3cccs3)=C(O)C(=O)N2CCCn2ccnc2)c1OC` (stereo not given) showed a viability of 109%. With `Cc1ccc(S(=O)(=O)N(CC(=O)N2CCC(C(N)=O)CC2)Cc2ccc(F)cc2)cc1` the viability was 100%. `COc1ccc(N2CCN(C(=O)CSc3ccccc3)CC2)cc1` showed a viability of 95.5%. In the case of `COc1ccccc1N1CCN(C(=O)C2CCN(S(=O)(=O)c3ccc(F)cc3)CC2)CC1`, the viability is reported as 87.5%. Compound `COCCN1C=C(C(=O)OC)C(c2cc3c(cc2Br)OCO3)C(C(=O)OC)=C1` has a viability of 84.5%. For `CC1=C(C(N)=O)C(c2ccccn2)n2nc(SCc3ccccc3)nc2N1` (stereo not given), the viability was 93.8%. Work on `O=C(/C=C/N1CCOCC1)c1ccc(-c2ccccc2)cc1` yielded a viability of 89.5%. For `CCOc1ccc(NS(=O)(=O)c2cc(Cl)ccc2OC)cc1`, the viability was 70.8%. Compound `COc1ccc(NC(=O)CC2CCCCC2)cc1OC` has a viability of 103%. Work on `Cc1oc(-c2cccc(Cl)c2)nc1CN1CCC(C(=O)N2CCN(c3ccccc3F)CC2)CC1` yielded a viability of 32.3%. For `O=C(Nc1ccc2c(c1)OCCO2)C1CCN(C(=O)c2ccc(F)cc2)CC1`, the viability was 92.5%. `CCOC(=O)Nc1c(O)ccc2oc(C)c(-c3ccccc3)c12` showed a viability of 99.8%. In the case of `O=C(CCNS(=O)(=O)c1cccs1)Nc1ccccc1F`, the viability is reported as 108%. `CCOC(=O)N1CCN(C(=O)CN(C2CCCCC2)S(=O)(=O)c2ccc(F)cc2)CC1` showed a viability of 97.7%. Work on `O=C(COc1ccc(F)cc1)Nc1ccc(-n2cnnn2)cc1` yielded a viability of 93.1%. `O=C(Cn1c(=O)sc2ccccc21)NCCOc1ccccc1F` showed a viability of 99.4%. `O=C(c1ccco1)c1nnn(Cc2ccccc2)c1-c1ccccc1` showed a viability of 85.1%. In the case of `O=C(Nc1ncc(Cc2ccccc2)s1)C1CCCO1` (stereo not given), the viability is reported as 103%. `CC1=C(C(=O)OC2CCCCCC2)C(c2ccc(C)o2)C2=C(CCCC2=O)N1` (stereo not given) gave a viability of 97.2%. In the case of `CC12CN3CCN(CC(C3)C1(O)CN1CCCCC1)C2` (stereo not given), the viability is reported as 92.5%. For `CCn1c(C(C#N)/C(=N\S(=O)(=O)c2cccs2)c2ccccc2)nc2ccccc21` (stereo not given), the viability was 81.7%. Compound `CCOC(=O)N1CCN(C(=O)c2cnn(-c3ccccc3)c2NC(=O)c2ccccc2F)CC1` has a viability of 92%. `O=C(CCC(=O)OCC(=O)c1ccccc1)NC1CCCCC1` showed a viability of 101%. `O=C(Nc1nc2c(s1)CCCC2)C1COc2ccccc2O1` (stereo not given) gave a viability of 88.3%. In the case of `CCN(CC)S(=O)(=O)c1ccc2c(c1)nc(SCn1nnc3ccccc3c1=O)n2CC`, the viability is reported as 83.2%. In the case of `Cc1ccc(N2C(=O)c3oc4ccccc4c(=O)c3C2c2cccc(O)c2)nc1` (stereo not given), the viability is reported as 91.8%. In the case of `COc1cc(C(=O)NCCc2ccc3c(c2)OCCO3)ccc1OCC(=O)N1CCOCC1`, the viability is reported as 93.3%. Work on `O=C(CN1CCN(Cc2ccccc2)CC1)NCC1COc2ccccc2O1` (stereo not given) yielded a viability of 93.2%. `Cc1nonc1NC(=O)c1ccccc1Br` showed a viability of 91.8%. `Cc1cc(NC(=O)CSc2nc3c(c(-c4cccnc4)c2C#N)CCC3)no1` showed a viability of 90.9%. Work on `Cc1onc(-c2ccccc2)c1C(=O)NCc1cccnc1` yielded a viability of 99.4%. `OC(CNCCc1ccccc1)c1ccccc1` (stereo not given) showed a viability of 91.2%. In the case of `Cc1ccc(C)n1-c1ccc(N2CCOCC2)cc1`, the viability is reported as 77.9%. `C#CCOC(=O)C1C2C=CC(C2)C1C(=O)O` (stereo not given) showed a viability of 93.6%. Compound `Cc1ccc(C(=O)Nc2c(C(=O)N3CCOCC3)cnn2-c2ccccc2)cc1` has a viability of 91.8%. For `Clc1cccc(-c2nnc(-c3ccccc3)o2)c1`, the viability was 76.7%.

Test: 384-well plate pilot, post-Golgi transport modulator project, inhibition of yeast transport mutant growth (AID 636)
Conditions: absorbance 615 nm, about 18 h, stronger effect = higher value
For `CCOC(=O)c1cc(NC(=O)SCC(=O)O)c(C)nc1C`, the inhibition was 2.34% (inactive). For `Clc1c(CSc2nc3ccccc3o2)nc2sccn12`, the inhibition was -1.04% (inactive). With `O=C(CCn1[nH]c(=O)c2ccccc2c1=O)NCCO` the inhibition was -7.07% (inactive). In the case of `CC12CCC(C(=O)N3CCN(C(=O)C45CCC(C)(C(=O)O4)C5(C)C)CC3)(OC1=O)C2(C)C`, the inhibition is reported as -3.47% (inactive). With `COc1cccc(C2C(C(=O)c3cccs3)=C(O)C(=O)N2CCCn2ccnc2)c1OC` (stereo not given) the inhibition was -7.47% (inactive). In the case of `Cc1ccc(S(=O)(=O)N(CC(=O)N2CCC(C(N)=O)CC2)Cc2ccc(F)cc2)cc1`, the inhibition is reported as -3.87% (inactive). In the case of `COc1ccc(N2CCN(C(=O)CSc3ccccc3)CC2)cc1`, the inhibition is reported as -8.13% (inactive). With `COc1ccccc1N1CCN(C(=O)C2CCN(S(=O)(=O)c3ccc(F)cc3)CC2)CC1` the inhibition was -0.27% (inactive). With `COCCN1C=C(C(=O)OC)C(c2cc3c(cc2Br)OCO3)C(C(=O)OC)=C1` the inhibition was -4.13% (inactive). With `CC1=C(C(N)=O)C(c2ccccn2)n2nc(SCc3ccccc3)nc2N1` (stereo not given) the inhibition was -3.92% (inactive). In the case of `O=C(/C=C/N1CCOCC1)c1ccc(-c2ccccc2)cc1`, the inhibition is reported as -5.07% (inactive). For `CCOc1ccc(NS(=O)(=O)c2cc(Cl)ccc2OC)cc1`, the inhibition was -6.93% (inactive). In the case of `COc1ccc(NC(=O)CC2CCCCC2)cc1OC`, the inhibition is reported as -6% (inactive). For `Cc1oc(-c2cccc(Cl)c2)nc1CN1CCC(C(=O)N2CCN(c3ccccc3F)CC2)CC1`, the inhibition was -1.6% (inactive). In the case of `O=C(Nc1ccc2c(c1)OCCO2)C1CCN(C(=O)c2ccc(F)cc2)CC1`, the inhibition is reported as -4.53% (inactive). With `CCOC(=O)Nc1c(O)ccc2oc(C)c(-c3ccccc3)c12` the inhibition was 0.26% (inactive). For `O=C(CCNS(=O)(=O)c1cccs1)Nc1ccccc1F`, the inhibition was -6.49% (inactive). With `CCOC(=O)N1CCN(C(=O)CN(C2CCCCC2)S(=O)(=O)c2ccc(F)cc2)CC1` the inhibition was -6% (inactive). In the case of `O=C(COc1ccc(F)cc1)Nc1ccc(-n2cnnn2)cc1`, the inhibition is reported as -4% (inactive). With `O=C(Cn1c(=O)sc2ccccc21)NCCOc1ccccc1F` the inhibition was -1.82% (inactive). With `O=C(c1ccco1)c1nnn(Cc2ccccc2)c1-c1ccccc1` the inhibition was -2.93% (inactive). For `O=C(Nc1ncc(Cc2ccccc2)s1)C1CCCO1` (stereo not given), the inhibition was -4.67% (inactive). For `CC1=C(C(=O)OC2CCCCCC2)C(c2ccc(C)o2)C2=C(CCCC2=O)N1` (stereo not given), the inhibition was -1.49% (inactive). With `CC12CN3CCN(CC(C3)C1(O)CN1CCCCC1)C2` (stereo not given) the inhibition was -8.13% (inactive). For `CCn1c(C(C#N)/C(=N\S(=O)(=O)c2cccs2)c2ccccc2)nc2ccccc21` (stereo not given), the inhibition was 0.26% (inactive). With `CCOC(=O)N1CCN(C(=O)c2cnn(-c3ccccc3)c2NC(=O)c2ccccc2F)CC1` the inhibition was -4% (inactive). For `O=C(CCC(=O)OCC(=O)c1ccccc1)NC1CCCCC1`, the inhibition was -7.33% (inactive). With `O=C(Nc1nc2c(s1)CCCC2)C1COc2ccccc2O1` (stereo not given) the inhibition was -4.27% (inactive). In the case of `CCN(CC)S(=O)(=O)c1ccc2c(c1)nc(SCn1nnc3ccccc3c1=O)n2CC`, the inhibition is reported as -4.93% (inactive). With `Cc1ccc(N2C(=O)c3oc4ccccc4c(=O)c3C2c2cccc(O)c2)nc1` (stereo not given) the inhibition was 0.9% (inactive). With `COc1cc(C(=O)NCCc2ccc3c(c2)OCCO3)ccc1OCC(=O)N1CCOCC1` the inhibition was -5.95% (inactive). With `O=C(CN1CCN(Cc2ccccc2)CC1)NCC1COc2ccccc2O1` (stereo not given) the inhibition was -2.53% (inactive). For `Cc1nonc1NC(=O)c1ccccc1Br`, the inhibition was -3.6% (inactive). For `Cc1cc(NC(=O)CSc2nc3c(c(-c4cccnc4)c2C#N)CCC3)no1`, the inhibition was -5.6% (inactive). For `Cc1onc(-c2ccccc2)c1C(=O)NCc1cccnc1`, the inhibition was -3.33% (inactive). In the case of `OC(CNCCc1ccccc1)c1ccccc1` (stereo not given), the inhibition is reported as -5.07% (inactive). With `Cc1ccc(C)n1-c1ccc(N2CCOCC2)cc1` the inhibition was -6.35% (inactive). With `C#CCOC(=O)C1C2C=CC(C2)C1C(=O)O` (stereo not given) the inhibition was -6.27% (inactive). For `Cc1ccc(C(=O)Nc2c(C(=O)N3CCOCC3)cnn2-c2ccccc2)cc1`, the inhibition was -4.27% (inactive). With `Clc1cccc(-c2nnc(-c3ccccc3)o2)c1` the inhibition was -8.92% (inactive).
